Reference: article PMC12548414
Hit rate of the full screen: of about 1,600 compounds, about 20 (1%) showed an effect of 50% or more. This is one part of a sample in which strong results are shown more often than they occur.

Tested on: T1, E. coli pLC1021 (luc-trpAt trans-translation reporter)
T1 construct: pLC1021 luc-trpAt reporter strain
Design: species or system Escherichia coli pLC1021; luc-trpAt non-stop luciferase reporter; luminescence rises when trans-translation is inhibited; normalized to KKL-35 and DMSO
Conditions: reporter signal, KKL-35 = 100%; rise means trans-translation inhibition; 2 h, 20 µM
Procedure, shortened: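 Cells carrying the non-stop luc-trpAt reporter were exposed to 20 µM compound for 2 h at room temperature, then Bright-Glo was added and luminescence read at 560 nm after 10 min. Signals were normalised per plate to DMSO and 20 µM KKL-35 wells. Hits: activity one SD above the median; ≥2 biological repeats averaged.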

Row | SMILES | % activation [%]
1 | C#CCOc1cccc(CN2CCn3cccc3C2CC)c1 (stereo not shown) [KKL-0516] | 0
2 | Cc1ccc(CN(CCCn2ccnc2)Cc2cccc(Cl)c2Cl)o1 [KKL-1195] | 17
3 | CC1CCc2sc3ncnc(NCCc4ccccc4)c3c2C1 (stereo not shown) [KKL-0868] | 2
4 | Cc1ccc(NC(=O)C(Cl)Cl)cc1[N+](=O)[O-] [KKL-1373] | 4
5 | O=C(CNCCN1CCOCC1)Nc1sc2c(c1C(=O)Nc1ccccc1)CCC2 [KKL-1074] | 2
6 | CCC(C)c1ccc(O)c(NC(=S)NC(=O)c2ccc(-c3ccc(Cl)cc3)o2)c1 (stereo not shown) [KKL-0745] | 0
7 | CSc1ncc(CN2CCCC(C(=O)c3ccc(-c4ccccc4)c(F)c3)C2)cn1 (stereo not shown) [KKL-0344] | 0
8 | N#Cc1cccc(-c2ccc(NCC3CCC(CN(C(=O)O)c4cccnn4)CC3)nc2)c1 (stereo not shown) [KKL-1855] | 0
9 | CC(C)(C)c1ccc(C(=O)NC(=S)Nc2ccc(C(=O)O)cc2)cc1 [KKL-1314] | 0
10 | O=[N+]([O-])c1cc(O)c2ncccc2c1 [KKL-0003] | 46
11 | O=C(Nc1ccc2c(c1)CN(C(=O)/C=C/c1cccs1)CC2)c1ccncc1 [KKL-0616] | 0
12 | Cc1ccccc1/C=C/c1ccc2cccc(O)c2n1 [KKL-0432] | 11
13 | COc1cc(CN(CCCn2ccnc2)Cc2ccc(C)s2)cc2c1OCO2 [KKL-0341] | 9
14 | Cc1oc(-c2ccc3ccccc3c2)nc1CN1CCN(c2cnccn2)CC1 [KKL-0659] | 0
15 | Cc1ccc(C(=O)NC(=S)Nc2ccc(S(=O)(=O)NC(C)C)cc2)cc1Br [KKL-0593] | 0
16 | CCc1c(C)c2ccc(OCC(=O)OC)c(C)c2oc1=O [KKL-1278] | 0
17 | CNc1nc(SCC(=O)N(C)Cc2ccc(Cl)s2)nc2ccccc12 [KKL-1768] | 0
18 | Cc1nc(-c2ccccc2Br)cc([C@H]2CN3CC[C@H]2C[C@@H]3CNC(=O)c2ccc(C(C)(C)C)cc2)n1 [KKL-1598] | 0
19 | Cc1ccc(Cl)cc1N=C1C=C(NS(=O)(=O)c2cccs2)c2ccccc2C1=O [KKL-1115] | 0
20 | O=C(Nc1nc(-c2ccccn2)cs1)c1ncc(Cl)c(Cl)c1Cl [KKL-0390] | 10
21 | COc1cc2cc(-c3nc4ccccc4[nH]3)c(N)nc2cc1OC [KKL-0395] | 22
22 | CC(C)(C)c1cc(NCCCn2ccnc2)n2ncc(-c3ccc(Cl)cc3)c2n1 [KKL-1011] | 9
23 | Cc1c(C(=O)Oc2cccc3cccnc23)cccc1[N+](=O)[O-] [KKL-0952] | 8
24 | O=C(Nc1ccco1)N1CCN(Cc2cccs2)CC1 [KKL-1841] | 1
25 | COC(=O)CSc1nc(N)c2c3c(sc2n1)CCCC3 [KKL-0994] | 9

Row | SMILES | % activation [%]
26 | Cc1ccc2nc(C(F)(F)F)c(C(=O)NCc3cccc(OC(C)C)c3)n2c1 [KKL-1772] | 2
27 | COc1ccccc1CN1CCCCC1C(=O)Nc1ccc(-n2cccn2)cc1 (stereo not shown) [KKL-0494] | 3
28 | CCOc1ccc2nc(NC(=O)c3ccccn3)sc2c1 [KKL-0810] | 0
29 | Oc1c(CN2CCc3ccccc3C2)cc(Cl)c2cccnc12 [KKL-0391] | 42
30 | O=C(Cc1ccc(F)cc1)Nc1nc(-c2ccccn2)cs1 [KKL-1688] | 13
31 | COc1ccccc1C1(O)CCN(Cc2cnn(-c3ccc(C)cc3)c2)CC1 [KKL-0553] | 7
32 | Cc1ccc2[nH]c(C3CCCNC3)c(-c3ccncc3)c2c1 (stereo not shown) [KKL-1820] | 14
33 | O=C(CC12CC3CC(CC(C3)C1)C2)Nc1cccc(C(F)(F)F)c1 [KKL-1282] | 0
34 | NC1CCc2nc(-c3cccnc3)nc(Nc3ccc(Cl)cc3)c2C1 (stereo not shown) [KKL-0540] | 119
35 | Cc1ccc(-c2csc(-c3ccncc3)n2)cc1C [KKL-0956] | 0
36 | Cc1ccc(-n2cc(CN(C)Cc3cc(C)[nH]n3)c(-c3ccc(F)cc3)n2)cc1 [KKL-0319] | 0
37 | COC(=O)C(CCSC)NC(=O)c1cc(COc2ccc(F)cc2Cl)on1 (stereo not shown) [KKL-0497] | 9
38 | CCCOC(=O)c1ccc(NC(=S)NC(=O)c2ccc(Cl)cc2)cc1 [KKL-0761] | 3
39 | O=C(Nc1ccc(Oc2cccnc2)cc1)C1Oc2ccccc2O1 [KKL-0696] | 0
40 | OC(CN1CCC2(CC1)CC(O)c1cc(F)ccc1O2)c1ccc2c(c1)CCCC2 (stereo not shown) [KKL-0925] | 0
41 | O=C(Oc1c(Cl)cc(Cl)c2cccnc12)c1ccco1 [KKL-1639] | 0
42 | COC(=O)[C@@H]1Cc2c([nH]c3ccccc23)[C@H]2C[C@H](NCc3cccnc3)C[C@@H](c3ccc(C(F)(F)F)cc3)N21 [KKL-1613] | 0
43 | CC(=O)NC(=S)NNC(=O)c1ccc(-c2ccccc2)cc1 [KKL-0063] | 99
44 | O=C(Nc1nccs1)c1ccc(CSc2ccccc2)o1 [KKL-0586] | 0
45 | CCC(C)c1ccc(O)c(NC(=S)NC(=O)c2cncc(Br)c2)c1 (stereo not shown) [KKL-0711] | 3
46 | Cc1ccc(C(=O)NC[C@H]2C[C@@H]3CCN2C[C@@H]3c2cc(-c3ccc4ccccc4c3)nn2C)cc1 [KKL-0337] | 0
47 | O=C(/C=C/c1cccc(C(F)(F)F)c1)Nc1cccc(C(F)(F)F)c1 [KKL-1369] | 0
48 | Clc1ccc(Nc2nc(-c3ccccn3)cs2)nc1 [KKL-1793] | 0
49 | COc1ccc(C(=O)NC(=S)Nc2ccc(N3CCCCC3)cc2)cc1OC [KKL-1472] | 0
